SMILES strings stand for the structures. Out of some 39,000 compounds screened, about 3,300 (8.5%) were called active. Many of the other results were omitted from the sample, so actives are more common in it than they were.

In the experiment the test system is HepG2. In words: cytotoxicity call (relative viability < 0.9). The following applies: 10 µM.
As for `C[C@@H]1CCCCO[C@H](CN(C)Cc2ccc3c(c2)OCO3)[C@H](C)CN([C@@H](C)CO)C(=O)c2cc(NC(=O)Nc3ccccc3)ccc2O1`, the cytotoxicity call was “inactive”.

`CC(=O)OC1CC2C(C)(C)C(O)CCC2(C)C2CCC3(C)C(c4ccoc4)OC(=O)C4OC43C12C` (centres undefined): the cytotoxicity call was “inactive”.

As to `C[C@H]1CN([C@@H](C)CO)C(=O)c2ccccc2-c2ccccc2CO[C@@H]1CN(C)C(=O)Nc1ccc(F)cc1`, the cytotoxicity call was “inactive”.

As to `C[C@@H]1CN([C@@H](C)CO)C(=O)c2cc(NC(=O)Cc3ccccc3)ccc2O[C@@H]1CN(C)Cc1ccc(C(F)(F)F)cc1`, the cytotoxicity call is “inactive”.

On to `C[C@H](CO)N1C[C@H](C)[C@H](CN(C)S(=O)(=O)c2cn(C)cn2)Oc2cc(C#Cc3ccccc3)ccc2S1(=O)=O`, for which the cytotoxicity call is “inactive”.

Regarding `C[C@H](CO)N1C[C@H](C)[C@@H](CN(C)S(C)(=O)=O)Oc2ccc(NC(=O)NC3CCCCC3)cc2CC1=O`, the cytotoxicity call is “inactive”.

Consider `COc1ccc(NC(=O)Nc2ccc3c(c2)C(=O)N([C@@H](C)CO)C[C@@H](C)[C@@H](CN(C)S(=O)(=O)c2ccc(F)cc2)OCCCC[C@H](C)O3)cc1`, for which the cytotoxicity call is “inactive”.

On to `C[C@@H]1CCCCO[C@H](CN(C)Cc2ccc(Cl)c(Cl)c2)[C@H](C)CN([C@H](C)CO)C(=O)c2cc(NC(=O)CCC(F)(F)F)ccc2O1`, for which the cytotoxicity call was “active”.

`C[C@@H]1CCCCO[C@@H](CN(C)Cc2ccc(Cl)c(Cl)c2)[C@H](C)CN([C@H](C)CO)C(=O)c2cc(NC(=O)Nc3ccccc3)ccc2O1`: the cytotoxicity call is “active”.

For `C[C@@H]1CCCCO[C@@H](CN(C)S(=O)(=O)c2ccc(Cl)cc2)[C@@H](C)CN([C@H](C)CO)C(=O)c2cc(NS(=O)(=O)c3ccccc3)ccc2O1`, the cytotoxicity call is “inactive”.

`Cc1ccc(S(=O)(=O)Nc2ccc3c(c2)C(=O)N([C@@H](C)CO)C[C@H](C)[C@@H](CN(C)C(=O)NC2CCCCC2)OCCCC[C@@H](C)O3)cc1`: the cytotoxicity call is “inactive”.

In the case of `Cc1noc(C)c1NC(=O)N(C)C[C@H]1Oc2ccc(NC(=O)c3ccncc3)cc2C(=O)N([C@H](C)CO)C[C@H]1C`, the cytotoxicity call is “inactive”.

Take `C[C@@H]1CN([C@H](C)CO)C(=O)c2cc(C#CC3(O)CCCC3)cnc2O[C@H]1CN(C)S(=O)(=O)c1ccccc1`: the cytotoxicity call was “inactive”.

For the compound `C[C@H](CO)N1C[C@H](C)[C@H](CN(C)C(=O)CN(C)C)Oc2cc(C#CCN(C)C)ccc2S1(=O)=O`, the cytotoxicity call was “inactive”.

In the case of `O=C(O)C[C@@H]1CC[C@H]2[C@@H](COC[C@@H](O)CN2S(=O)(=O)c2ccc(F)cc2)O1`, the cytotoxicity call was “inactive”.

For the compound `O=C1C[C@H](N2C(=O)CCC2=O)[C@@H]2CO[C@@H]1O2`, the cytotoxicity call is “inactive”.

For `CC(C)NC(=O)Nc1cccc2c1O[C@@H](CN(C)S(=O)(=O)c1cn(C)cn1)[C@@H](C)CN([C@H](C)CO)C2=O`, the cytotoxicity call is “inactive”.

For `COC1C=COC2(C)Oc3c(C)c(O)c4c(O)c(c(C=NN5CCN(C)CC5)c(O)c4c3C2=O)NC(=O)C(C)=CC=CC(C)C(O)C(C)C(O)C(C)C(OC(C)=O)C1C` (centres undefined), the cytotoxicity call was “inactive”.

For `COc1ccc(CN(C)C[C@H]2OCCCC[C@@H](C)Oc3ccc(NS(=O)(=O)c4ccc(Cl)cc4)cc3C(=O)N([C@H](C)CO)C[C@@H]2C)cc1`, the cytotoxicity call was “inactive”.

On to `C[C@@H]1CN([C@H](C)CO)C(=O)c2cc(NC(=O)NC3CCCCC3)ccc2O[C@@H](C)CCCCO[C@@H]1CN(C)C(=O)c1ccccc1`, for which the cytotoxicity call was “inactive”.

With `Cc1ccc(S(=O)(=O)Nc2ccc3c(c2)C(=O)N([C@H](C)CO)C[C@H](C)[C@H](CN(C)C(=O)Nc2ccc4c(c2)OCO4)OCCCC[C@H](C)O3)cc1`, the cytotoxicity call is “active”.

Turning to `C[C@@H]1CCCCO[C@@H](CN(C)Cc2ccc(C(F)(F)F)cc2)[C@@H](C)CN([C@H](C)CO)C(=O)c2cc(NC(=O)Nc3ccc(C(F)(F)F)cc3)ccc2O1`, the cytotoxicity call is “inactive”.

With `Nc1ncccc1F`, the cytotoxicity call is “inactive”.

As to `C[C@@H]1CN([C@H](C)CO)S(=O)(=O)c2ccc(-c3cccc(F)c3)cc2O[C@@H]1CN(C)S(C)(=O)=O`, the cytotoxicity call was “inactive”.

Turning to `C[C@@H]1CCCCO[C@@H](CN(C)Cc2ccc(Cl)c(Cl)c2)[C@@H](C)CN([C@@H](C)CO)C(=O)c2cc(NS(C)(=O)=O)ccc2O1`, the cytotoxicity call was “inactive”.

`OC[C@H]1O[C@@H](O)[C@H](O)[C@@H](O)[C@H]1O`: the cytotoxicity call is “inactive”.

Consider `C[C@@H]1CN([C@@H](C)CO)C(=O)Cc2cc(NS(=O)(=O)c3ccc(Cl)cc3)ccc2O[C@@H]1CN(C)Cc1ccc(C(F)(F)F)cc1`, for which the cytotoxicity call is “active”.

Consider `CC1=CC(=O)C2=C(C)CCC3C(C)C(=O)OC3C12` (centres undefined), for which the cytotoxicity call is “inactive”.

Regarding `CN1C(=O)c2cc(NC(=O)c3cnccn3)ccc2OC[C@H]2O[C@H](CC(=O)N[C@H]3CCN(Cc4ccccc4)C3)CC[C@@H]21`, the cytotoxicity call is “inactive”.

With `C[C@@H]1CN([C@H](C)CO)C(=O)c2cc(NS(=O)(=O)c3ccccc3)ccc2O[C@@H](C)CCCCO[C@H]1CN(C)Cc1ccc(C(F)(F)F)cc1`, the cytotoxicity call was “active”.

With `C[C@@H]1CN([C@@H](C)CO)C(=O)Cc2cc(NC(=O)c3ccncc3)ccc2O[C@@H]1CN(C)Cc1ccc(Oc2ccccc2)cc1`, the cytotoxicity call was “active”.

As for `C[C@H]1CCCCO[C@H](CN(C)Cc2ccc(C(F)(F)F)cc2)[C@@H](C)CN([C@@H](C)CO)C(=O)c2cc(NC(=O)Nc3ccccc3)ccc2O1`, the cytotoxicity call was “active”.

With `C[C@H]1CCCCO[C@H](CN(C)S(=O)(=O)c2cccs2)[C@@H](C)CN([C@@H](C)CO)C(=O)c2cc(NS(=O)(=O)c3cn(C)cn3)ccc2O1`, the cytotoxicity call is “inactive”.

In the case of `C[C@@H]1CN([C@H](C)CO)C(=O)c2cc(NC(=O)Cn3cnnn3)ccc2O[C@H]1CN(C)C(=O)Nc1cccc2ccccc12`, the cytotoxicity call was “active”.

On to `CN(C)C(=O)Cn1c(=O)oc2ccccc21`, for which the cytotoxicity call was “inactive”.

For the compound `Cc1noc(C)c1S(=O)(=O)Nc1ccc2c(c1)C(=O)N([C@@H](C)CO)C[C@H](C)[C@@H](CN(C)CC1CCCCC1)OCCCC[C@@H](C)O2`, the cytotoxicity call was “inactive”.

As for `C[C@H]1CCCCO[C@@H](CN(C)C(=O)Nc2ccccc2)[C@@H](C)CN([C@@H](C)CO)C(=O)c2cc(NS(=O)(=O)c3ccc(Cl)cc3)ccc2O1`, the cytotoxicity call is “inactive”.

As to `COc1cccc(S(=O)(=O)N(C)C[C@H]2Oc3cc(C4=CCCC4)ccc3S(=O)(=O)N([C@@H](C)CO)C[C@@H]2C)c1`, the cytotoxicity call is “inactive”.

With `C[C@H]1[C@H]([Si](C)(C)F)[C@@H](CCO)O[C@]12C(=O)N(Cc1cccc(N3C(=O)c4ccccc4Oc4ccccc43)c1)c1ccccc12`, the cytotoxicity call is “inactive”.

Turning to `C[C@H]1CN([C@@H](C)CO)C(=O)c2cc(NS(=O)(=O)c3cccs3)ccc2O[C@H]1CN(C)S(=O)(=O)c1cccs1`, the cytotoxicity call was “inactive”.

In the case of `COc1ccc(-c2cc(=O)c3ccccc3o2)cc1`, the cytotoxicity call was “inactive”.

In the case of `Cc1ccc(S(=O)(=O)N(C)C[C@H]2Oc3c(NS(=O)(=O)c4cn(C)cn4)cccc3C(=O)N([C@H](C)CO)C[C@@H]2C)cc1`, the cytotoxicity call is “inactive”.

On to `Cc1noc(C)c1S(=O)(=O)Nc1ccc2c(c1)CC(=O)N([C@@H](C)CO)C[C@@H](C)[C@H](CN(C)C(=O)Nc1ccccc1)O2`, for which the cytotoxicity call was “inactive”.

Regarding `COc1ccc(NC(=O)Nc2ccc3c(c2)C(=O)N([C@H](C)CO)C[C@H](C)[C@@H](CN(C)Cc2ccncc2)OCCCC[C@@H](C)O3)cc1`, the cytotoxicity call is “inactive”.

Take `COc1ccc(CN(C)C[C@@H]2OCCCC[C@H](C)Oc3ccc(NC(=O)Nc4cccc5ccccc45)cc3C(=O)N([C@@H](C)CO)C[C@H]2C)cc1`: the cytotoxicity call was “active”.

As for `COc1ccccc1CNC(=O)C[C@@H]1C[C@@H]2c3cc(NC(=O)c4ccc5c(c4)OCO5)ccc3O[C@@H]2[C@@H](CO)O1`, the cytotoxicity call was “inactive”.

With `COc1ccc(S(=O)(=O)Nc2ccc3c(c2)C(=O)N([C@@H](C)CO)C[C@@H](C)[C@@H](CN(C)Cc2ccc(Cl)c(Cl)c2)O3)cc1`, the cytotoxicity call is “active”.

As for `CC(C)NC(=O)N(C)C[C@@H]1Oc2c(NC(=O)Nc3ccc4c(c3)OCO4)cccc2C(=O)N([C@H](C)CO)C[C@@H]1C`, the cytotoxicity call is “inactive”.

As for `Cc1noc(C)c1S(=O)(=O)Nc1ccc2c(c1)CC(=O)N([C@@H](C)CO)C[C@H](C)[C@H](CN(C)C(=O)NC(C)C)O2`, the cytotoxicity call is “inactive”.

Regarding `CC(C)NC(=O)[C@@H]1c2ccccc2C(=O)N(Cc2cc(C(F)(F)F)cc(C(F)(F)F)c2)[C@H]1c1ccc(CO)cc1`, the cytotoxicity call is “inactive”.

Take `Cc1[nH]c(/C=C2\C(=O)Nc3ccc(S(=O)(=O)Cc4c(Cl)cccc4Cl)cc32)c(C)c1C(=O)N1CCC[C@@H]1CN1CCCC1`: the cytotoxicity call is “active”.

As to `C[C@@H]1CN([C@H](C)CO)C(=O)Cc2cc(NC(=O)Nc3ccc(C(F)(F)F)cc3)ccc2O[C@@H]1CN(C)S(=O)(=O)c1ccc(Cl)cc1`, the cytotoxicity call is “active”.

On to `C[C@H](CO)N1C[C@H](C)[C@H](CN(C)S(=O)(=O)c2ccc(Cl)cc2)OCCCC[C@H](C)Oc2ccc(NC(=O)Nc3ccc(C(F)(F)F)cc3)cc2C1=O`, for which the cytotoxicity call is “active”.

Turning to `Cc1noc(C)c1S(=O)(=O)Nc1ccc2c(c1)C(=O)N([C@@H](C)CO)C[C@H](C)[C@@H](CN(C)Cc1ccc(C(F)(F)F)cc1)OCCCC[C@@H](C)O2`, the cytotoxicity call is “inactive”.

On to `Cc1noc(C)c1S(=O)(=O)N(C)C[C@H]1OCCCC[C@H](C)Oc2ccc(NC(=O)Nc3ccccc3)cc2C(=O)N([C@H](C)CO)C[C@H]1C`, for which the cytotoxicity call was “inactive”.

In the case of `CC(=O)Oc1cc(OC(C)=O)c2c(c1)O[C@H](c1ccc(OC(C)=O)c(OC(C)=O)c1)[C@H](OC(C)=O)C2`, the cytotoxicity call was “inactive”.

Take `CO[C@H]1CN(C)C(=O)c2cc(NS(C)(=O)=O)ccc2OC[C@@H](C)N(C(=O)CN(C)C)C[C@@H]1C`: the cytotoxicity call is “inactive”.

As for `C[C@H](CO)N1C[C@H](C)[C@@H](CN(C)Cc2ccc(C(F)(F)F)cc2)Oc2c(NC(=O)c3ccc(-c4nccs4)cc3)cccc2C1=O`, the cytotoxicity call was “inactive”.

On to `C[C@H]1CN([C@@H](C)CO)C(=O)c2cc(C#CCN(C)C)cnc2O[C@@H]1CN(C)Cc1ccc(C(=O)O)cc1`, for which the cytotoxicity call is “inactive”.

Take `C[C@H]1CN([C@@H](C)CO)C(=O)c2cccc(NC(=O)C3CC3)c2O[C@H]1CN(C)Cc1ccc(Oc2ccccc2)cc1`: the cytotoxicity call is “inactive”.

As for `Cc1noc(C)c1S(=O)(=O)Nc1cccc2c1O[C@@H](CN(C)Cc1ccc3c(c1)OCO3)[C@@H](C)CN([C@H](C)CO)C2=O`, the cytotoxicity call is “inactive”.

Regarding `CC(C)NC(=O)N(C)C[C@@H]1OCCCC[C@@H](C)Oc2ccc(NC(=O)Nc3cccc4ccccc34)cc2C(=O)N([C@H](C)CO)C[C@@H]1C`, the cytotoxicity call is “inactive”.

With `C[C@@H]1CN([C@@H](C)CO)C(=O)c2cccc(NC(=O)c3nc4ccccc4s3)c2O[C@@H]1CN(C)C(=O)Nc1ccc(F)cc1`, the cytotoxicity call was “active”.

For `C[C@@H]1CCCCO[C@H](CN(C)Cc2ccc(C(=O)O)cc2)[C@H](C)CN([C@@H](C)CO)C(=O)c2cc(NC(=O)Nc3ccccc3)ccc2O1`, the cytotoxicity call is “inactive”.

Turning to `C[C@@H]1CCCCO[C@H](CN(C)Cc2ccncc2)[C@@H](C)CN([C@@H](C)CO)C(=O)c2cc(NC(=O)Nc3ccc4c(c3)OCO4)ccc2O1`, the cytotoxicity call is “inactive”.

Take `C[C@@H]1CN([C@@H](C)CO)S(=O)(=O)c2ccc(-c3cncnc3)cc2O[C@@H]1CN(C)C(=O)c1ccc2c(c1)OCO2`: the cytotoxicity call was “inactive”.

On to `COc1ccc2ccccc2c1-c1c(OC)ccc2ccccc12`, for which the cytotoxicity call was “inactive”.

For the compound `C[C@@H]1CCCCO[C@@H](CN(C)Cc2ccc(C(=O)O)cc2)[C@H](C)CN([C@H](C)CO)C(=O)c2cc(NS(=O)(=O)c3cccs3)ccc2O1`, the cytotoxicity call is “inactive”.

Take `C[C@@H]1CCCCO[C@@H](CN(C)C(=O)Nc2cccc3ccccc23)[C@H](C)CN([C@H](C)CO)C(=O)c2cc(NC(=O)CCC(F)(F)F)ccc2O1`: the cytotoxicity call was “inactive”.

(Values after the antibiotic and cytotoxicity screens of Wong et al. (2023).)
